Screening results: PubChem, National Center for Advancing Translational Sciences (NCATS)
Only some compounds are listed: those with a hit (about 2.4% of all), similar ones and a draw of the others.
D2 ag-1 – agonists of human D2 dopamine receptor; P14416; HEK293 T-REx D2 cells, calcium flux agonist mode; activation, % at 2 µM; hit rate 0.53% among 340,000;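 active means activation over 3 SD above normal in the single-dose calcium agonist read, cut at about 30% in these data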; further: 0% is about no effect
Target sequence (P14416 whole entry, looked up): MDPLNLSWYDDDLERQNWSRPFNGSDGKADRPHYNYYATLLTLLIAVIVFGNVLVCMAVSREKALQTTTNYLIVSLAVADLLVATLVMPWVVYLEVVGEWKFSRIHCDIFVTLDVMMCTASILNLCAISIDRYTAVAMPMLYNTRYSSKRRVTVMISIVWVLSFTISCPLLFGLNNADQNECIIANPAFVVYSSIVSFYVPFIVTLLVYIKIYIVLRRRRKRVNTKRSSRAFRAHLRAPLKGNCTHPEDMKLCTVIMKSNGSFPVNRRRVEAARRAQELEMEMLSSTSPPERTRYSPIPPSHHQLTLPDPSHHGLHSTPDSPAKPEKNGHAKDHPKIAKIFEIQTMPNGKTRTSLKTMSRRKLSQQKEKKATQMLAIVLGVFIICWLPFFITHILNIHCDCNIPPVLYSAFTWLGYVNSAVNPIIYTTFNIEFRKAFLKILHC
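HEK293 Trex D2 cells, tetracycline-induced, o/n 30 C 5% CO2; no-wash Ca dye, RT 30–90 min; 10-cycle baseline, 23 nl cpd added, kinetic Ca read 180 s; agonist hits = positive Ca response.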
D2 antagonist – antagonizes the human D2 dopamine receptor; P14416; HEK293 TREx D2 cells, calcium flux, dopamine EC80; inhibition, % at 10 µM; hit rate 2% among 340,000; in the data active means inhibition above about 30%; inactive means below that, where a call was filed; further: 0% is about no effect
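Tetracycline-induced HEK293 TREx cells expressing D2 receptor forced-coupled to calcium signalling, loaded with no-wash calcium dye. Compounds added and calcium flux read 180 s, then dopamine added at EC80 and read a further 180 s.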
D2 ag-2 – human D2 receptor agonism in beta-arrestin assay | P14416 | DiscoveRx PathHunter D2 beta-arrestin, luminescence, 90 min; 100% = 57 uM dopamine signal | activation, % (concentration not given with the values) | hit rate 0.084% among 360,000 | AID 624465; in the data active means activation above about 40%; inconclusive means between about 15% and that limit
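Agonist mode: compounds alone added to overnight-plated D2 PathHunter cells for 90 min at 37 C, with 57 uM final dopamine (EC100) defining full response. Beta-arrestin recruitment detected by chemiluminescent reagent, read after 1 h at ambient temperature.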
D2 PAM-1 – positive allosteric modulators of human D2 dopamine receptor | potentiation, % at 10 µM | P14416 | HEK293 T-REx D2, calcium flux, EC20 dopamine potentiation | hit rate 0.34% among 340,000;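 active means potentiation over 3 SD above the plate norm, cut at about 30% in these data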; further: 0% is about no effect
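Cells plated with tetracycline inducer and held overnight at 30 C; calcium dye loaded 30–90 min at room temperature; baseline taken, compound added and read 180 s; EC20 dopamine then added and read 180 s.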
D2 PAM-2 – positive allosteric modulators of human D2 dopamine receptor; DiscoveRx D2 beta-arrestin cells, luminescence, 90 min; 100% = 57 uM dopamine signal; potentiation, % (test concentration not listed); hit rate 0.23% among 360,000; AID 624464; in the data active means potentiation above about 50%; inconclusive means mostly about 30% to 49%
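D2 cells co-treated with compound plus 50 nM dopamine (EC20) for 90 min at 37 deg C to detect potentiation. Beta-arrestin recruitment was read as enzyme-fragment luminescence after 1 h at ambient temperature. Full response was set by 57 uM dopamine.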
* marks the source's active call; other numbers are inactive results.

What do the screens show for `COc1ccccc1N1CCN(Cc2nc(N)nc(Nc3ccc(C)cc3)n2)CC1`?
D2 ag-1: 25.6; D2 antagonist: 89.2*; D2 ag-2: 1.2; D2 PAM-1: -37.5; D2 PAM-2: -42.1

How did CCN(CC(=O)NCc1ccc(F)cc1)C(=O)/C=C/c1ccc(OC)c(S(=O)(=O)NC(C)C)c1 do in these assays?
D2 ag-1: -0.7; D2 antagonist: 33.5*; D2 ag-2: -2.4; D2 PAM-1: -8.3; D2 PAM-2: -6.6

Results for O=C(NC1CCSC1=O)c1cccc(C(=O)NC2CCSC2=O)c1 (stereo not drawn) ?
D2 ag-1: 0.7; D2 antagonist: 42.0*; D2 ag-2: -2.0; D2 PAM-1: -4.3; D2 PAM-2: -22.5

Results for CC1CC(C)CN(CCCNC(=O)c2ccc3c(c2)NC(=O)CS3)C1 (stereo not drawn) ?
D2 ag-1: -0.2; D2 antagonist: 47.7*; D2 ag-2: -1.1; D2 PAM-1: -7.6; D2 PAM-2: -30.1

Results for Cc1ccccc1NC(=O)c1sc(Cl)nc1-c1ccccc1 ?
D2 ag-1: -0.1; D2 antagonist: 30.7*; D2 ag-2: -2.1; D2 PAM-1: -0.8; D2 PAM-2: 7.7

How did CC(=O)Nc1ccc(OCC(O)Cn2c(C)nc3ccccc32)cc1 (stereo not drawn) do in these assays?
D2 ag-1: 0.8; D2 antagonist: -5.6; D2 ag-2: 0.4; D2 PAM-1: 22.5; D2 PAM-2: -9.6

Results for O=C(Cn1nnc(-c2ccc3c(c2)OCO3)n1)NCc1ccccc1 ?
D2 ag-1: 1.0; D2 antagonist: -3.8; D2 ag-2: 2.0; D2 PAM-1: -2.6; D2 PAM-2: -0.8

What do the screens show for `CN(Cc1ccccc1)C(=O)c1ccc(CSc2nc3cccnc3n2Cc2ccccc2F)cc1`?
D2 ag-1: -0.6; D2 PAM-1: 3.7

What do the screens show for `COC(=O)Nc1ccc(C)cc1NC(=O)OC`?
D2 ag-1: 0.9; D2 antagonist: -9.0; D2 ag-2: -2.1; D2 PAM-1: -5.1; D2 PAM-2: 12.7

How did Cn1cc(CN2CCN(c3ccc(Cl)cn3)CC2)c(-c2ccccc2F)n1 do in these assays?
D2 ag-1: 2.1; D2 antagonist: 4.6; D2 ag-2: -0.4; D2 PAM-1: -1.3; D2 PAM-2: -17.5

What do the screens show for `CC(C)c1onc(C(=O)Nc2cccc(O)c2)c1[N+](=O)[O-]`?
D2 ag-1: 0.2; D2 antagonist: 6.9; D2 ag-2: 9.3; D2 PAM-1: -9.0; D2 PAM-2: 6.0

How did O=C(NC1CCN(Cc2ccccc2)CC1)c1cccc(Br)c1 do in these assays?
D2 ag-1: -0.1; D2 antagonist: 98.3*; D2 ag-2: -1.4; D2 PAM-1: -26.3; D2 PAM-2: -13.1

Results for CN(C)CCCN1C(=O)c2cccc3c([N+](=O)[O-])ccc(c23)C1=O ?
D2 ag-1: 0.7; D2 antagonist: 1.1; D2 ag-2: inconclusive; D2 PAM-1: -4.4; D2 PAM-2: 62.8*

What do the screens show for `CCCn1c2ccccc2c2cnn(CC(=O)Nc3ccc(C)cc3Br)c(=O)c21`?
D2 ag-1: 0.2; D2 PAM-1: 2.0

What do the screens show for `Cc1cc(N2CCN(C(c3ccccc3)c3ccc(Cl)cc3)CC2)n2ncnc2n1` (stereo not drawn)?
D2 ag-1: -0.5; D2 antagonist: 30.7*; D2 ag-2: -4.3; D2 PAM-1: 8.4; D2 PAM-2: -3.8

What do the screens show for `O=C(CCc1ccccc1)NC(=S)Nc1cccc(Br)c1`?
D2 ag-1: 0.4; D2 antagonist: -5.4; D2 ag-2: inconclusive; D2 PAM-1: 6.2; D2 PAM-2: 79.7*

Results for C=CCN1C(=O)CN=C1Nc1cccc(C)c1 ?
D2 ag-2: -3.8; D2 PAM-2: 0.6

What do the screens show for `O=C(O)c1ccc2c(c1)OCCOCCOCCOCCOCCO2`?
D2 ag-1: -1.2; D2 antagonist: -22.2; D2 ag-2: -1.7; D2 PAM-1: -5.2; D2 PAM-2: -6.8

What do the screens show for `Cc1cc(=O)c2ccccc2n1Cc1ccccc1`?
D2 ag-1: -0.6; D2 antagonist: -2.2; D2 ag-2: -3.9; D2 PAM-1: -2.7; D2 PAM-2: -12.5

How did CC(=O)N1CCN(C(=O)c2cc(S(=O)(=O)N(C)Cc3ccccc3)ccc2Cl)CC1 do in these assays?
D2 ag-1: 1.5; D2 antagonist: 30.1*; D2 ag-2: -0.2; D2 PAM-1: 25.6; D2 PAM-2: 14.5
